Our source for the inhibition values is PubChem BioAssay AID588758 (Vanderbilt Specialized Chemistry Center, 2011).

The experiment can be described thus: radioligand displacement at CNS targets panel – biochemical, Ricerca panel, percent inhibition, selectivity assay for M4 PAM project, profiling panel (AID 588758). The note with it: Ricerca radioligand binding panel, % inhibition, at 10 µM, stronger effect = higher value.

Molecules are shown by their SMILES. Activity calls are given as the source filed them.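 Rule for the calls: active = compound cutting binding or function at one or more panel targets by over half; inactive = the rest.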

Turning to `Cc1nc2sc(C(=O)NCc3ccncc3)c(N)c2c(C)c1Cl`, the inhibition is 79% (active). For the same molecule, the inhibition (GABA-A flunitrazepam site binding) is 64%. For the setting “measured here: 5-HT2B receptor binding”, this molecule displayed an inhibition of 74%. The molecule further displayed an inhibition (measured here: 5-HT3 receptor binding) of 35%. Further, under “measured here: Adenosine A3 binding”, the inhibition is 40%. Where the note is “measured here: Adrenergic beta2 binding”, this molecule returned an inhibition of 36%. The molecule also showed an inhibition (measured here: GABA-B 1A binding) of 25%. This molecule yielded an inhibition (measured here: Muscarinic M1 binding) of 9%. For the same molecule, the inhibition (measured here: Muscarinic M2 binding) was 10%. The inhibition (measured here: Muscarinic M3 binding) was found to be 14%. Also, the inhibition (measured here: Norepinephrine transporter binding) came to 35%. This molecule also yielded an inhibition (measured here: Serotonin transporter binding) of 3%. This molecule also had an inhibition (measured here: hERG channel binding) of 12%.
